# Records with an inconclusive call do not appear. Calls of active or inactive are those of the source. The calls were made as follows, unless noted: active = hit-call score of the fitted dose curve at least 0.9, where 1 is the maximum; inactive = score below 0.9.
# Assays:
# [1] = biological target: human RAR-related Orphan Receptor gamma (RORg), RORC (gene 6097) (UniProt P51449); assay: ATG_RORg_TRANS: Attagene TRANS-FACTORIAL HepG2 Assay for human RAR-related Orphan Receptor gamma (RORg) (AID 2283011; active = hit-call score of the fitted dose curve at least 0.9, where 1 is the maximum)
# Outline: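 Transient MRTU transfection of HepG2 (TRANS format, exogenous NR-Gal4 chimera). 24 h dosing. Total RNA → oligo(dT) RT → PCR → 6-FAM labelling → HpaI cut → CE. Gain vs DMSO.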
# [2] = biological target: Retinoic acid receptor RXR-alpha (Homo sapiens) (UniProt P19793); assay: ATG_RXRa_TRANS: Attagene TRANS-FACTORIAL HepG2 Assay for human Retinoid X Receptor alpha (RXRa) (AID 2283012; active = hit-call score of the fitted dose curve at least 0.9, where 1 is the maximum)
# Outline: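 Transient transfection of human HepG2 with multiple GAL4-UAS reporter constructs; 24 h compound exposure; total RNA isolated, reverse-transcribed, PCR-amplified, 6-FAM labelled, HpaI-cut, resolved by capillary electrophoresis. Positive-direction fit versus DMSO.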
# [3] = read-out: E-selectin (Homo sapiens) (UniProt P16581); assay: BSK_3C_Eselectin: BioMAP Diversity Plus: 3C Assay for Eselectin Biomarker Activity (AID 2283015); conditions: primary human endothelial cells (HUVEC); actives raise or lower the signal;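 as to outcome: cell surface E-selectin protein quantified by ELISA 24 h after dosing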
# Outline: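 HUVEC, 3C stimulation; compound exposure 24 h; E-selectin by ELISA; gain- or loss-of-signal fitted bidirectionally vs DMSO baseline.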
# [4] = read-out: Interleukin-1 alpha (IL1a), IL1A (gene 3552); assay: BSK_BE3C_IL1a: BioMAP Diversity Plus: BE3C Assay for Interleukin-1 alpha (IL1a) Biomarker Activity (AID 2283016); conditions: primary human bronchial epithelial cells; actives raise or lower the signal
# Outline: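 BE3C primary human bronchial epithelium; cpd 24 h; IL-1a by ELISA; bidirectional fit vs DMSO; parallel SRB (0.1% SRB, 10% TCA fix, 560 nm) for cytotoxicity.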
# [5] = read-out: Monocyte Chemoattractant Protein-1 (MCP1), CCL2 (gene 6347); assay: BSK_4H_MCP1: BioMAP Diversity Plus: 4H Assay for Monocyte Chemoattractant Protein-1 (MCP1) Biomarker Activity (AID 2283018); conditions: primary human endothelial cells (HUVEC); actives raise or lower the signal
# Outline: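 ELISA read-out of MCP-1 from human vascular endothelial primary cells taken at 24 hours after compound exposure. Activity was fitted in both directions relative to DMSO, which served as negative control.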
# [6] = read-out: Human Leukocyte Antigen - DR isotype (HLADR), HLA-DRA (gene 3122); assay: BSK_3C_HLADR: BioMAP Diversity Plus: 3C Assay for Human Leukocyte Antigen - DR isotype (HLADR) Biomarker Activity (AID 2283019); conditions: primary human endothelial cells (HUVEC); actives raise or lower the signal;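 as to outcome: ELISA of cell-surface HLA-DR on HUVEC 24 h after dosing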
# Outline: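 HUVEC, 3C stimulation, 24 h post-dose; HLA-DR by ELISA; bidirectional curve fit vs DMSO baseline; gain or loss of signal scored.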
# [7] = read-out: Interleukin-8 (IL8), CXCL8 (gene 3576); assay: BSK_3C_IL8: BioMAP Diversity Plus: 3C Assay for Interleukin-8 (IL8) Biomarker Activity (AID 2283020); conditions: primary human endothelial cells (HUVEC); actives raise or lower the signal
# Outline: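 ELISA read-out of IL-8 from human umbilical vein endothelium, measured 24 h after chemical dosing. Activity is expressed relative to DMSO negative control, with both increases and decreases fitted.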
# [8] = biological target: human Vitamin D Receptor (VDR), VDR (gene 7421) (UniProt P11473); assay: ATG_VDR_TRANS: Attagene TRANS-FACTORIAL HepG2 Assay for human Vitamin D Receptor (VDR) (AID 2283022; active = hit-call score of the fitted dose curve at least 0.9, where 1 is the maximum)
# Outline: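 RT-PCR/capillary electrophoresis read-out of reporter mRNA induction in transiently transfected HepG2; 24 h dosing; chimeric NR-Gal4 (TRANS format); gain-of-signal fit against DMSO baseline.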
# [9] = BSK_3C_SRB: Viability Assessment in the BioMAP Diversity Plus: 3C Assay (AID 2283023); conditions: primary human endothelial cells (HUVEC);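 also: fitted both ways against DMSO so a hit may be signal rise or drop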
# Outline: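 HUVEC, 24 h post-dose; 10% TCA fix, 0.1% SRB stain, A560 nm. Bidirectional curve fit vs DMSO negative control.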
# [10] = read-out: Matrix Metallopeptidase 1 (MMP1), MMP1 (gene 4312); assay: BSK_BE3C_MMP1: BioMAP Diversity Plus: BE3C Assay for Matrix Metallopeptidase 1 (MMP1) Biomarker Activity (AID 2283024); conditions: primary human bronchial epithelial cells; actives raise or lower the signal
# Outline: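 Human bronchial epithelial cells (BE3C system) exposed to compound for 24 h; MMP1 then quantified by ELISA. Activity was fitted in both directions relative to DMSO.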
# [11] = read-out: Pselectin, SELP (gene 6403); assay: BSK_4H_Pselectin: BioMAP Diversity Plus: 4H Assay for Pselectin Biomarker Activity (AID 2283026); conditions: primary human endothelial cells (HUVEC); actives raise or lower the signal
# Outline: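 ELISA read-out of P-selectin on human umbilical vein endothelium after 24 h of dosing. Values derive from bidirectional fitting relative to DMSO. Parallel SRB protein staining flagged overt cytotoxicity.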
# [12] = BSK_4H_SRB: Viability Assessment in the BioMAP Diversity Plus: 4H Assay (AID 2283027); conditions: primary human endothelial cells (HUVEC);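 also: cells exposed to compound for 24 h before staining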;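 as to AC50: curves fitted both ways versus DMSO so AC50 may be loss or gain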
# Outline: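 Human umbilical vein endothelial cells were dosed with chemical and, after 24 h, fixed with 10% TCA, stained with 0.1% sulforhodamine B, and read at 560 nm to give total protein as a cytotoxicity measure. Bidirectional fitting relative to DMSO control.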
# [13] = BSK_BE3C_SRB: Viability Assessment in the BioMAP Diversity Plus: BE3C Assay (AID 2283028); conditions: primary human bronchial epithelial cells;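 as to AC50: fitted both ways so AC50 may mark signal gain or loss versus DMSO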
# Outline: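 Primary human bronchial epithelium; chemical dosing, 24 h; 10% TCA fix, 0.1% SRB stain, A560; bidirectional fit vs DMSO baseline.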
# [14] = read-out: Thrombomodulin, THBD (gene 7056); assay: BSK_3C_Thrombomodulin: BioMAP Diversity Plus: 3C Assay for Thrombomodulin Biomarker Activity (AID 2283029); conditions: primary human endothelial cells (HUVEC); actives raise or lower the signal
# Outline: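 Read-out is ELISA of thrombomodulin on human umbilical vein endothelium 24 h after chemical dosing. Gain or loss of signal is scored relative to DMSO. Overt cytotoxicity is checked in parallel cultures by sulforhodamine B staining.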
# [15] = read-out: Urokinase-type plasminogen activator receptor (uPAR), PLAUR (gene 5329); assay: BSK_4H_uPAR: BioMAP Diversity Plus: 4H Assay for Urokinase-type plasminogen activator receptor (uPAR) Biomarker Activity (AID 2283030); conditions: primary human endothelial cells (HUVEC); actives raise or lower the signal
# Outline: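 HUVEC, 24 h post-dose; uPAR by ELISA; bidirectional fit vs DMSO baseline.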
# [16] = biological target: human Retinoid X Receptor beta (RXRb), RXRB (gene 6257) (UniProt P28702); assay: ATG_RXRb_TRANS: Attagene TRANS-FACTORIAL HepG2 Assay for human Retinoid X Receptor beta (RXRb) (AID 2283013; active = hit-call score of the fitted dose curve at least 0.9, where 1 is the maximum)
# Outline: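 Transfect HepG2 with GAL4-UAS multi-reporter constructs (chimeric NR-Gal4, TRANS format); dose compound 24 h; isolate RNA, RT-PCR, FAM primer extension, HpaI digest; quantify by capillary electrophoresis; positive direction vs DMSO.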
# [17] = biological target: human Thyroid Receptor alpha (THRa1), THRA (gene 7067) (UniProt P10827); assay: ATG_THRa1_TRANS: Attagene TRANS-FACTORIAL HepG2 Assay for human Thyroid Receptor alpha (THRa1) (AID 2283014; active = hit-call score of the fitted dose curve at least 0.9, where 1 is the maximum)
# Outline: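 Transient HepG2 transfection, NR-Gal4 chimera driving GAL4-UAS reporters; 24 h compound exposure; total RNA, oligo(dT) RT, PCR, fluorescent primer extension, capillary electrophoresis. Upward direction vs DMSO control.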
# [18] = BSK_3C_Vis: BioMAP Diversity Plus: 3C Assay for Morphology Visualization (AID 2283025); conditions: primary human endothelial cells (HUVEC);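 also: fitted both ways so gain or loss versus DMSO counts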;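 as to AC50: light microscopy image of cell morphology used as background control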
# Outline: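 Chemicals were added to primary human umbilical vein endothelium, cells were incubated 24 h, and morphology was then visualized by light microscopy. Gain or loss of signal was fitted bidirectionally relative to DMSO.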
# [19] = read-out: Monocyte Chemoattractant Protein-1 (MCP1), CCL2 (gene 6347); assay: BSK_3C_MCP1: BioMAP Diversity Plus: 3C Assay for Monocyte Chemoattractant Protein-1 (MCP1) Biomarker Activity (AID 2283017); conditions: primary human endothelial cells (HUVEC); actives raise or lower the signal
# Outline: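 HUVEC, 3C system; 24 h chemical exposure; MCP-1 by ELISA; bidirectional curve fit vs DMSO baseline.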
# [20] = read-out: Monokine induced gamma interferon (MIG), CXCL9 (gene 4283); assay: BSK_3C_MIG: BioMAP Diversity Plus: 3C Assay for Monokine induced gamma interferon (MIG) Biomarker Activity (AID 2283021); conditions: primary human endothelial cells (HUVEC); actives raise or lower the signal
# Outline: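 Read-out is ELISA detection of MIG on human umbilical vein endothelial cells, taken 24 h after dosing. Gain or loss of signal was scored relative to DMSO controls using bidirectional curve fitting.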
# E-selectin (Homo sapiens), sequence (P16581 whole entry, looked up): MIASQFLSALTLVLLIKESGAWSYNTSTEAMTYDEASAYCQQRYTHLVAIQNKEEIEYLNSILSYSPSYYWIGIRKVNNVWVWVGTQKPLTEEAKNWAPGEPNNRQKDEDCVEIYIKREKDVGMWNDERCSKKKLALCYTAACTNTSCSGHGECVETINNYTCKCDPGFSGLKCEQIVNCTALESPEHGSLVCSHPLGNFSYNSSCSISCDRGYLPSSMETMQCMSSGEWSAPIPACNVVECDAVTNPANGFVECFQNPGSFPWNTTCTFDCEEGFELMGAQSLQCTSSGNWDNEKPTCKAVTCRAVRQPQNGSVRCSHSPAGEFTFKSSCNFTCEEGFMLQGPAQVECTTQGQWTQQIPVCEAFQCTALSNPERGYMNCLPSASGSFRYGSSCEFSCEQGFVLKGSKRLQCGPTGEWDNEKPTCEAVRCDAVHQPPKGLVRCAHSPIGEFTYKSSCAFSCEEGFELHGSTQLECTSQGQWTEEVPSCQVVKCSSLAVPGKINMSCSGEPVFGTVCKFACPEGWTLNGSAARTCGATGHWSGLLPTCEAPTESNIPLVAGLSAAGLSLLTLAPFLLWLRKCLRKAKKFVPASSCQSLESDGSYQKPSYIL
# human RAR-related Orphan Receptor gamma (RORg), RORC (gene 6097), sequence (P51449 whole entry, looked up, the tested form may be a part): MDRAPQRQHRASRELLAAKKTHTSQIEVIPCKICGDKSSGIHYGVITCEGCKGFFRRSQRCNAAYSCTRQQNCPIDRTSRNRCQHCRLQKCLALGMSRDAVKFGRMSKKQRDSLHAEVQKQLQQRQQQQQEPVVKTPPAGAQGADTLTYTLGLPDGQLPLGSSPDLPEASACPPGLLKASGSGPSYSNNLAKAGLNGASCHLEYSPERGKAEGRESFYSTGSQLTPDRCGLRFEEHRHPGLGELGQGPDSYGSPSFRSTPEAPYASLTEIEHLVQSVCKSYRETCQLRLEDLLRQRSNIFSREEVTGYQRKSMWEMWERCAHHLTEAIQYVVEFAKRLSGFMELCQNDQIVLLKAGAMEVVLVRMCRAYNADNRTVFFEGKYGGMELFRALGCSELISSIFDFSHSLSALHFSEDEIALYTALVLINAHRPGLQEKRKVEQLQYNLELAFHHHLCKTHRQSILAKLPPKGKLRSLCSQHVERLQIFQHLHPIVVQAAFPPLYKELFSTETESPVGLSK
# Retinoic acid receptor RXR-alpha (Homo sapiens), sequence (P19793 whole entry, looked up, the tested form may be a part): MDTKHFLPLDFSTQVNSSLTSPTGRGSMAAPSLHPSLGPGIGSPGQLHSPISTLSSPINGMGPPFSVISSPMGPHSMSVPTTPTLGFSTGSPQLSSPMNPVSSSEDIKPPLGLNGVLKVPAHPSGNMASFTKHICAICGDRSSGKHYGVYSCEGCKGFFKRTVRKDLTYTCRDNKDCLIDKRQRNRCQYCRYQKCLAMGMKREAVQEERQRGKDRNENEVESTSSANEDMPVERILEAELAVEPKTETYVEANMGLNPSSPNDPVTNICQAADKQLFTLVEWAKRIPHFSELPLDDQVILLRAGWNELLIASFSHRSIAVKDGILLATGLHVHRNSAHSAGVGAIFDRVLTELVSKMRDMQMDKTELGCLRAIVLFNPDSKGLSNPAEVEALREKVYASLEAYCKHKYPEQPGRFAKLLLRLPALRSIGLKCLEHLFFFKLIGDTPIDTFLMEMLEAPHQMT
# human Vitamin D Receptor (VDR), VDR (gene 7421), sequence (P11473 whole entry, looked up, the tested form may be a part): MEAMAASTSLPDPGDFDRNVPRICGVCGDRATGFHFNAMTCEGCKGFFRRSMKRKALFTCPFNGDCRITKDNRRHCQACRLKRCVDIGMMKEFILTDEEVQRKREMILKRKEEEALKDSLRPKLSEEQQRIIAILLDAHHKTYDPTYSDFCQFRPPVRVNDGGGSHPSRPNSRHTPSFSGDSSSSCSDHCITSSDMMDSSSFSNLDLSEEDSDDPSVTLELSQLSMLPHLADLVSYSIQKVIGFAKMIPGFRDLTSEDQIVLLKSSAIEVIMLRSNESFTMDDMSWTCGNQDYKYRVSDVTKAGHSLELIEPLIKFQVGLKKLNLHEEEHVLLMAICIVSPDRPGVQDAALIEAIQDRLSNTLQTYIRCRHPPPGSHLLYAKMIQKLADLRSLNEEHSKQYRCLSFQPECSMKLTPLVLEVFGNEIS
# human Thyroid Receptor alpha (THRa1), THRA (gene 7067), sequence (P10827 whole entry, looked up, the tested form may be a part): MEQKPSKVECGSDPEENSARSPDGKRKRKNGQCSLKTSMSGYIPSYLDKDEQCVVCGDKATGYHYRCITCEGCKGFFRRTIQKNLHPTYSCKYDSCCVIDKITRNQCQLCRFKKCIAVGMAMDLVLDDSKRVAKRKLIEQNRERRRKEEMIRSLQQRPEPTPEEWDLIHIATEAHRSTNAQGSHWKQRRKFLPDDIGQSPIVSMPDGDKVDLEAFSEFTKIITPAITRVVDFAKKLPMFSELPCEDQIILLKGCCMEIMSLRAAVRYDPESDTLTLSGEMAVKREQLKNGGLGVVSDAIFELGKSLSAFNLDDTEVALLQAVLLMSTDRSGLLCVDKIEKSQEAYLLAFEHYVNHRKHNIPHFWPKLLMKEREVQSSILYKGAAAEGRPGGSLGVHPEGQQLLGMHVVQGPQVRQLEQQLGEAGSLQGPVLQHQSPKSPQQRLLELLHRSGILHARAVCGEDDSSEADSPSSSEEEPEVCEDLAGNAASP
# human Retinoid X Receptor beta (RXRb), RXRB (gene 6257), sequence (P28702 whole entry, looked up, the tested form may be a part): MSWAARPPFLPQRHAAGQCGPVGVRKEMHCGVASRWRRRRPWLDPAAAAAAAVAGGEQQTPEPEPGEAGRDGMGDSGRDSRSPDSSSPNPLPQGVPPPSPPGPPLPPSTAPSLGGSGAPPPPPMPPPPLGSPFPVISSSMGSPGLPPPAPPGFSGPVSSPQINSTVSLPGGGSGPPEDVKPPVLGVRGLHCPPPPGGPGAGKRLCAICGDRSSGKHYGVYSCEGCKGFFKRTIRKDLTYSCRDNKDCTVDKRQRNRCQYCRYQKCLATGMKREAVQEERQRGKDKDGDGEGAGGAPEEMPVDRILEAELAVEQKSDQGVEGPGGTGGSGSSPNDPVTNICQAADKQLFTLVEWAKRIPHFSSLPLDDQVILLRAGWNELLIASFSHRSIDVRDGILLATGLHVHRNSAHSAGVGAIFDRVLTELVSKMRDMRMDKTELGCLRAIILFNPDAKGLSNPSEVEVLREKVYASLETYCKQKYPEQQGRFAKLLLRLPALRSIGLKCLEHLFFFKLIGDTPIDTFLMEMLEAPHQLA
smiles,measurement,setting,value
FC(F)C(F)(F)COCC1CO1 (stereo not drawn),outcome,[1],inactive
same,outcome,[2],inactive
same,outcome,[3],inactive
same,outcome,[4],inactive
same,outcome,[5],inactive
same,outcome,[6],inactive
same,outcome,[7],inactive
same,outcome,[8],inactive
same,outcome,[9],inactive
same,outcome,[10],inactive
same,outcome,[11],inactive
same,outcome,[12],inactive
same,outcome,[13],inactive
same,outcome,[14],inactive
same,outcome,[15],inactive
c1ccc(C(O[C@@H]2CCCN(CCc3ccc4c(c3)OCO4)C2)c2ccccc2)cc1,outcome,[1],inactive
same,outcome,[16],inactive
same,outcome,[17],inactive
same,outcome,[3],inactive
same,outcome,[4],inactive
same,AC50,[5],23.6 µM (active)
same,AC50,[6],30.8 µM (active)
same,AC50,[7],25.9 µM (active)
same,AC50,[9],25.2 µM (active)
same,AC50,[18],9.8 µM (active)
same,outcome,[11],inactive
same,AC50,[12],25.4 µM (active)
same,outcome,[13],inactive
same,outcome,[14],inactive
same,AC50,[15],15.5 µM (active)
COCc1nnc(-c2ccc[n+]([O-])c2)n1-c1c(Cl)c(Cl)cc2[nH]c(=O)c(=O)[nH]c12,outcome,[1],inactive
same,outcome,[2],inactive
same,outcome,[3],inactive
same,outcome,[4],inactive
same,outcome,[19],inactive
same,outcome,[5],inactive
same,outcome,[6],inactive
same,outcome,[7],inactive
same,outcome,[20],inactive
same,outcome,[9],inactive
same,outcome,[10],inactive
same,outcome,[18],inactive
same,outcome,[11],inactive
same,outcome,[12],inactive
same,outcome,[13],inactive
same,outcome,[14],inactive
same,outcome,[15],inactive
C=CCc1cc(S(=O)(=O)c2ccc(O)c(CC=C)c2)ccc1O,outcome,[2],inactive
same,outcome,[17],inactive
same,AC50,[3],20 µM (active)
same,AC50,[4],21.1 µM (active)
same,AC50,[19],14.4 µM (active)
same,outcome,[5],inactive
same,AC50,[6],16.3 µM (active)
same,AC50,[7],12.4 µM (active)
same,outcome,[8],inactive
same,AC50,[9],23.8 µM (active)
same,AC50,[18],37.5 µM (active)
same,AC50,[11],33.8 µM (active)
same,AC50,[12],20 µM (active)
same,AC50,[13],15.8 µM (active)
same,outcome,[14],inactive
same,AC50,[15],13.9 µM (active)

# Reference: PubChem BioAssay (EPA / NIEHS)
